Results from PubChem BioAssay (Tox21).
Active and inactive are the calls of the source. Entries that show only a call come without a potency. Calls come from the whole dose curve; as a rule, active = well fitted curve in the direction sought with a large enough effect in the repeat runs; inconclusive = weak or mixed curves; inactive = flat fitted curve, though single readings scatter.

Test: qHTS assay to test for compound auto fluorescence at 590 nm (red) in HEK293 cell free culture (AID 720683)
Settings: cell-free medium autofluorescence, Ex540/Em590 red; series mostly up to 91.3 µM
Source text: U.S. Tox21 Program National Center for Advancing Translational Sciences [NCATS] NIH Chemical Genomics Center [NCGC] U.S. Environmental Protection Agency [EPA] National Institutes of Environmental Health Sciences [NIEHS] National Toxicology Program [NTP] U.S. Food and Drug Administration [FDA] Tox21 Assay Overview: Compound auto fluorescence often interferes with screening of the compound library against various biological targets and signaling pathways. Some of these compounds may have fluorophoric properties. Such properties may interfere with the assay outputs resulting in false positives and/or negatives. To decrease such complications and ensure the compound activities are relevant in terms of biological response, the Tox21 10K compound library was screened for auto fluorescence. From the fluorophores used as reporter signals in our screening assays, the auto fluorescence equivalencies of compounds against three fluorophores have been evaluated: Triamterene, Fluorescein and Rose Bengal sodium for blue, green and red fluorescence, respectively. The fluorescence intensities were measured using Excitation/Emission wavelengths at 405/460nm, 485/535nm and 540/590nm for blue, green and red labels, respectively. This assay includes the red fluorescence data.
Tox21 Assay Protocol Summary: 5 uL of culture medium (DMEM containing 10% FBS) per well was dispensed into black wall/clear bottom 1536-well plates using a Multidrop Combi Dispenser (ThermoFisher Scientific, Waltham, MA). After 23 nL compound or DMSO vehicle was transferred into assay plate by a pintool work station (Kalypsys, San Diego, CA), fluorescence intensities in the assay plates were measured by an Envision (PerkinElmer, Shelton, CT) plate reader using three labels for measuring blue, green and red fluorescence at […] 460, 535 and 590nm respectively.

**Q.** With `Nc1nc(-c2ccccc2)cs1` as the compound, how does the Potency read?
**A.** Its Potency is “inactive”.

**Q.** With `O=C(/C=C/c1ccccc1)OC/C=C/c1ccccc1` as the compound, how does the Potency read?
**A.** The Potency was “inactive”.

**Q.** For `NC(=S)NC(N)=S`, which Potency is on record?
**A.** The Potency was “inactive”.

**Q.** With `COCCOc1cc2cc(C(=O)NC3CCN(C(C)C)CC3)n(CC(=O)Nc3ccc(Cl)cn3)c2cn1` as the compound, how does the Potency read?
**A.** Its Potency is “inactive”.

**Q.** For `Cc1cc(C(C)(C)C)cc(C)c1CC1=NCCN1`, which fluorescence, % of fluorescent control is on record?
**A.** The fluorescence, % of fluorescent control was 0.0411% [at 18.6 µM] (inactive).

**Q.** With `COC(=O)c1ccccc1OC` as the compound, how does the Potency read?
**A.** The Potency was “inactive”.

**Q.** Which Potency does the source give for `Cc1cc(C(C#N)c2ccc(Cl)cc2)c(Cl)cc1NC(=O)c1cc(I)cc(I)c1O` (stereo not given) here?
**A.** The Potency was “inactive”.

**Q.** With `C=C(C)C(=O)OCCCCCCCCCC` as the compound, how does the Potency read?
**A.** Its Potency is “inactive”.

**Q.** With `O=C(O)c1cc(=O)c2ccccc2o1` as the compound, how does the Potency read?
**A.** The Potency was “inactive”.

**Q.** For `CC(CO)Oc1ccccc1` (stereo not given), which Potency is on record?
**A.** Its Potency is “inactive”.

**Q.** For `OC/C=C/CO`, which Potency is on record?
**A.** Its Potency is “inactive”.

**Q.** With `CCCCCC(C)OC(=O)COc1ccc(Cl)c2cccnc12` (stereo not given) as the compound, how does the Potency read?
**A.** Its Potency is “inactive”.

**Q.** For `CN(C)Cc1cc(C(C)(C)C)c(O)c(C(C)(C)C)c1`, which Potency is on record?
**A.** The Potency was “inactive”.

**Q.** For `Nc1ccc(Oc2ccc(Cl)cc2)cc1`, which Potency is on record?
**A.** Its Potency is “inactive”.

**Q.** For `CC(=O)CC(=O)Nc1ccc(S(=O)(=O)O)cc1`, which Potency is on record?
**A.** The Potency was “inactive”.

**Q.** For `Cl[Si](Cl)(c1ccccc1)c1ccccc1`, which Potency is on record?
**A.** Its Potency is “inactive”.

**Q.** For `CCCCCCCCCCCCOC(=O)c1ccc(O)cc1`, which Potency is on record?
**A.** The Potency was “inactive”.

**Q.** With `c1ccsc1` as the compound, how does the Potency read?
**A.** The Potency was “inactive”.

**Q.** With `CCOC(=O)c1ccc(C2CCC(NC[C@H](O)COc3ccc(O)c(NS(C)(=O)=O)c3)CC2)cc1` (stereo not given in full) as the compound, how does the Potency read?
**A.** Its Potency is “inactive”.

**Q.** With `Clc1nnc(Cl)c2ccccc12` as the compound, how does the Potency read?
**A.** Its Potency is “inactive”.

**Q.** For `Nc1cc(Cl)c(O)c(Cl)c1`, which Potency is on record?
**A.** The Potency was “inactive”.

**Q.** For `CC(=O)[C@H]1CC[C@H]2[C@@H]3CCC4=CC(=O)CC[C@]4(C)[C@H]3CC[C@]12C`, which Potency is on record?
**A.** Its Potency is “inactive”.

**Q.** Which Potency does the source give for `COc1c(C)c2c(c(O)c1C/C=C(\C)CCC(=O)OCCN1CCOCC1)C(=O)OC2` here?
**A.** The Potency was “inactive”.

**Q.** With `CCCCCCCCCCCCCC[N+](C)(C)C` as the compound, how does the Potency read?
**A.** The Potency was “inactive”.

**Q.** With `O=C(Oc1ccccc1)Oc1ccccc1` as the compound, how does the Potency read?
**A.** Its Potency is “inactive”.

**Q.** Which Potency does the source give for `CN1CCN2c3ccccc3Cc3ccccc3C2C1` (stereo not given) here?
**A.** The Potency was “inactive”.

**Q.** For `Cc1ccc(O)c(N)c1`, which Potency is on record?
**A.** The Potency was “inactive”.

**Q.** For `CCCCOC(=O)CC`, which Potency is on record?
**A.** The Potency was “inactive”.

**Q.** With `COc1cccc2c1C(=O)c1c(O)c3c(c(O)c1C2=O)C[C@@](O)(C(C)=O)C[C@@H]3O[C@H]1C[C@H](N)[C@H](O)[C@H](C)O1` as the compound, how does the Potency read?
**A.** The Potency was “inactive”.

**Q.** With `Cc1c(C)c2c(c(C)c1OC(=O)c1cccnc1)CC[C@@](C)(CCC[C@H](C)CCC[C@H](C)CCCC(C)C)O2` as the compound, how does the Potency read?
**A.** The Potency was “inactive”.

**Q.** Which Potency does the source give for `CCC(=O)C(=O)CC` here?
**A.** Its Potency is “inactive”.

**Q.** With `CCOC(=O)NNc1ccc(N(CC)CC(C)O)nn1` (stereo not given) as the compound, how does the Potency read?
**A.** The Potency was “inactive”.

**Q.** For `OC1CCC(C2CCCCC2)CC1` (stereo not given), which Potency is on record?
**A.** The Potency was “inactive”.

**Q.** With `CCCCCCCC/C=C\CCCCCCCCN` as the compound, how does the Potency read?
**A.** The Potency was “inactive”.

**Q.** With `c1cnccn1` as the compound, how does the Potency read?
**A.** Its Potency is “inactive”.

**Q.** With `CCCCCCCC` as the compound, how does the Potency read?
**A.** The Potency was “inactive”.

**Q.** Which Potency does the source give for `O=c1[nH]c2ccccc2n1CCCN1CCN(C(c2ccccc2)c2ccccc2)CC1` here?
**A.** The Potency was “inactive”.

**Q.** For `Cc1c(F)c(N2CCNC(C)C2)cc2c1c(=O)c(C(=O)O)cn2C1CC1` (stereo not given), which Potency is on record?
**A.** The Potency was “inactive”.

**Q.** With `CCN1C(=O)c2ccccc2C1Nc1ccc(OCCN2CCCCC2)cc1` (stereo not given) as the compound, how does the Potency read?
**A.** Its Potency is “inactive”.

**Q.** With `[Cu+]` as the compound, how does the Potency read?
**A.** Its Potency is “inactive”.
